Results reported in PubChem BioAssay (NCI).
Compounds without any hit were thinned out: in the full panel of roughly 79,000, 15% have a hit. Activity calls are given as the source filed them. Rule as the data show it: active = growth inhibition above about 70%; inactive = the rest.

Tests used:
[1] = NCI Yeast Anticancer Drug Screen. Data for the rad50 strain (AID 155);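 also: 0% = growth of vehicle-only cultures of the same strain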; conditions: S. cerevisiae rad50 strain growth inhibition; at 50.0 µM; active compounds read high
Summary of the method: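 Cells are treated with compound, grown, and their growth is then scored against vehicle-only cultures of the same repair-deficient yeast strain.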

[2] = NCI Yeast Anticancer Drug Screen. Data for the mec2-1 strain (AID 157); conditions: S. cerevisiae mec2-1 strain, at 50.0 µM, active compounds read high
Summary of the method: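 Vehicle-treated cultures served as reference for growth inhibition of compound-exposed mec2-1 yeast.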

[3] = NCI Yeast Anticancer Drug Screen. Data for the sgs1 mgt1 strain (AID 161);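 also: 0% = growth of cultures given vehicle only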; conditions: S. cerevisiae sgs1 mgt1 strain, at 50.0 µM, active compounds read high
Summary of the method: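 Genetically altered yeast, compound exposure, growth inhibition relative to vehicle.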

[4] = NCI Yeast Anticancer Drug Screen. Data for the cln2 rad14 strain (AID 165);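 also: 0% = growth equal to vehicle treated cultures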; conditions: S. cerevisiae cln2 rad14 strain, at 50.0 µM, active compounds read high
Summary of the method: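 Each compound was tested on cln2 rad14 yeast. Inhibition of growth was calculated against vehicle-exposed controls.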

[5] = NCI Yeast Anticancer Drug Screen. Data for the bub3 strain (AID 167); conditions: S. cerevisiae bub3 mutant strain, at 50.0 µM, active compounds read high
Summary of the method: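 Part of a panel of yeast mutants defective in DNA damage repair or cell cycle regulation. Each strain is grown with compound, and inhibition is calculated relative to solvent-treated cultures.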

[6] = NCI Yeast Anticancer Drug Screen. Data for the mlh1 rad18 strain (AID 175); conditions: S. cerevisiae mlh1 rad18 strain growth inhibition; at 50.0 µM; active compounds read high
Summary of the method: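 Vehicle-treated cultures served as the reference for growth inhibition in a yeast strain carrying DNA damage repair alterations exposed to each compound.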

Measured: growth inhibition

COc1cc([N+](=O)[O-])c(F)cc1F
inactive: [1] -0.05% | [2] 0.85% | [3] -0.05% | [4] -20.1% | [5] 9.35% | [6] -3.1%

COC(=O)c1nnn(-c2c(C)cccc2C(C)C)c1C(=O)c1ccccc1
inactive: [1] 6% | [2] -2.45% | [3] -2.15% | [4] -7.6% | [5] -23.8% | [6] 24.1%

O=C(O)C(=N\Nc1ccccc1)/C(=N\Nc1ccccc1)C(=O)O
inactive: [1] 30.7% | [2] -6.25% | [3] 33.9% | [4] 21.8% | [5] 24.2% | [6] 7.3%

CC(=O)N(CCC(C)C)c1ccccc1
inactive: [1] 10.6% | [2] 11.6% | [3] -0.75% | [4] -43.9% | [5] -6.45% | [6] -6.85%

Clc1ccc(Nc2nc3ccccc3nc2-c2cccs2)cc1Cl
inactive: [1] -13.4% | [2] 4.55% | [3] 1.2% | [4] -7.5% | [5] -3.05% | [6] -2.1%

N#CC1CC=CCC1 (centres undefined)
inactive: [1] 19.4% | [2] 4.95% | [3] 0.35% | [4] 15.2% | [5] -12.9% | [6] -5.65%

C=CN1C(=O)NC(C)(CC(C)C)C1=O (centres undefined)
inactive: [1] -1.15% | [2] -10.2% | [3] -6% | [4] 6.75% | [5] -7.25% | [6] 18.4%

NC(=O)C12OC1(Cl)CCCC2(Cl)Cl (centres undefined)
inactive: [1] 1.05% | [2] -27.9% | [3] 8.5% | [4] 9.05% | [5] 18% | [6] 18.2%

O=C1c2ccccc2C(=O)c2c1c([N+](=O)[O-])c1c(c2[N+](=O)[O-])OCO1
inactive: [1] 7.15% | [2] 0.15% | [3] 21.8% | [4] -0.15% | [5] 14.1% | [6] 31.2%

Cn1c(CBr)nc2c1C(=O)c1nc[nH]c(=O)c1C2=O
inactive: [1] 32% | [2] 0.55% | [3] 37.6% | [4] 11.8% | [5] 3.4% | [6] 31.6%

COc1ccc2c(c1)OC(C)(C)C(c1ccccc1)=C2c1ccc(OCCN2CCCC2)cc1
active: [1] 99.6% | [2] 99.8% | [3] 99.9% | [4] 99.3% | [5] 99.3% | [6] 99.7%

O=C(O)CCNc1ccccc1C(=O)O
inactive: [1] -8.4% | [2] -15.2% | [3] -13.9% | [4] -9.6% | [5] -40.8% | [6] -0.25%

CC12CCC(C/C1=N\N=C(N)N)C2(C)C (centres undefined)
inactive: [1] 7.55% | [2] -4% | [3] -2.2% | [4] -36.9% | [5] -5.05% | [6] 6.2%

CCOc1ccccc1NC(=O)C1=C(C)NC(C)=C(C(=O)Nc2ccccc2OCC)C1c1ccc(NC(C)=O)cc1
inactive: [1] -30.1% | [2] -10.8% | [3] -15.4% | [4] -5.9% | [5] -22.2% | [6] 11.7%

O=C(Nc1ccc(S(=O)(=O)/N=c2\ncccn2C(=O)C(C(F)(F)F)C(F)(F)F)cc1)C(C(F)(F)F)C(F)(F)F
inactive: [1] -5% | [2] 11.9% | [3] -0.65% | [4] 22.2% | [5] 28.4% | [6] -26.8%

CC(=O)OC1CCC2(C)C3=C(C(=O)CC2C1(C)C)C1(C)CCC(C(C)CCCC(C)C)C1(C)CC3 (centres undefined)
inactive: [1] 0.3% | [2] 1.6% | [3] -25.4% | [4] 3.15% | [5] 4.3% | [6] -0.6%

COc1c(Cl)c(Cl)c([N+](=O)[O-])c(Cl)c1Cl
inactive: [1] 40.4% | [2] 30.1% | [3] 35.5% | [4] 7.65% | [5] 37.9% | [6] 33.2%

C=CC(CCCC(C=C)OC(C)=O)OC(C)=O (centres undefined)
inactive: [1] 2.2% | [2] -4.95% | [3] -0.65% | [4] -18.1% | [5] 5.6% | [6] 5.5%

c1scc2c1COCCOCCOCCOCc1cscc1COCCOCCOCCOC2
inactive: [1] -20.2% | [2] -26.1% | [3] -38.4% | [4] 26.6% | [5] -30.4% | [6] -46.5%
